This note sets out measurements from the supplement of paper PMC10849652.

Of roughly 7,900 targets only a part is listed; those with a hit were picked by preference. About 0.6% of all pairs of compound and target were hits. Values without a mark were called inactive.

Assay in all cases: log2 fold change, soluble protein after heating vs DMSO (PISA); higher = thermal stabilisation; K562 cells, 10 uM, 30 min; active = over 0.2 and 3.5 SD of the protein, either way, in both replicates (recomputed)
Compound in one test: C#Cc1cccc(Nc2ncnc3cc(OCCOC)c(OCCOC)cc23)c1 [erlotinib]
The procedure, abridged:
(§1)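 For each measurement, 10 μM compound was applied for 30 min to K562 cells at 2×10^6 cells/mL. Aliquots were heated for 3 min across 48°C-58°C, pooled, and extracted in PBS with 0.5% NP-40 at 4°C; the supernatant after 21,000xg for 90 min was soluble protein. This was quantified by TMTpro 16plex LC-MS/MS with channel sums equalised, and thermal stability was reported relative to control samples from duplicates, on a log2 fold-change scale.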

Compound in test [1]: C1=CC(=CC=C1C2=NC3=C(N2)C=C(C=C3)C(=O)N)OC4=CC=C(C=C4)Cl
In outline:
as §1

Compound in test [2]: C1=CC2=NC=CN=C2C=C1/C=C/3\C(=O)NC(=O)S3
In outline:
as §1

Compound in test [3]: C1=CC=C(C=C1)C2=NC(=C(N2)C3=CC=NC=C3)C4=CC(=C(C=C4)Cl)O
The procedure, abridged: as §1

Compound in test [4]: C1CCN(C1)C(=O)NC2=CC=CC(=C2)NC3=NC=C(C(=N3)NCCC4=CN=CN4)Br
The procedure, abridged: as §1

Compound in test [5]: C1CN(CCC1(CC2=CC=C(C=C2)Cl)N)C3=NC=NC4=C3C=CN4
In outline:
as §1

Compound in another test: C1COCCN1CCN2C3=CC=CC=C3N=C2NC(=O)C4=CC(=CC=C4)[N+](=O)[O-] [IRAK-1-4 Inhibitor I]
The procedure, abridged: as §1

Compound in the next test: C=CC(=O)N1CCC[C@@H](n2nc(-c3ccc(Oc4ccccc4)cc3)c3c(N)ncnc32)C1 [ibrutinib]
The procedure, abridged: as §1

Compound in another test: CC(C)(C)Cn1c(N)nc2ccc(-c3[nH]c(C(C)(C)C)nc3-c3ccc(F)cc3)nc21 [ralimetinib]
The procedure, abridged: as §1

Compound in test [6]: CC(C)C1=C2N=C(C=C(N2N=C1)NCC3=CC=CC=C3)NCCCCCCN
The procedure, abridged:
as §1

Compound in test [7]: CC(C)C[C@@H](C=O)NC(=O)[C@H](CC(C)C)NC(=O)[C@H](CC(C)C)NC(=O)OCc1ccccc1
In outline: as §1

Compound in another test: CC(C)N(C[C@H]1O[C@@H](n2cnc3c(N)ncnc32)[C@H](O)[C@@H]1O)[C@H]1C[C@@H](CCc2nc3cc(C(C)(C)C)ccc3[nH]2)C1 [pinometostat]
In outline:
as §1

Compound in test [8]: CC1=C(C(CC(=O)N1)C2=CC=C(C=C2)C(F)(F)F)C(=O)NC3=C(C=C4C(=C3)C=NN4)F
The procedure, abridged:
as §1

Compound in test [9]: CC1=C(C2=C(C=C1)C(=O)C3=CC=CC=C3N2CCCN)C
In outline: as §1

Compound in test [10]: C/C(=N\NC(=O)C1=CC(=CC=C1)S(=O)(=O)N2CCOCC2)/C3=C(C=CC(=C3)Cl)O
The procedure, abridged:
as §1

Compound in test [11]: C1=CC2=C(C=CC(=C2)/C=C\3/C(=O)NC(=NCC4=CC=CS4)S3)N=C1
The procedure, abridged: as §1

Compound in test [12]: C1=CC=C2C(=C1)C3=NNC4=CC=CC(=C43)C2=O
In outline: as §1

Compound in test [13]: CC(=O)c1cnc2ccc(-c3cc(Cl)c(O)c(Cl)c3)nc2c1N[C@H]1CC[C@H](CN(C)C)CC1
In outline:
as §1

Compound in test [14]: C1=CC(=C(C=C1Cl)C2=NC3=NC=CN=C3C(=N2)NC4=CC=NC=C4)F
In outline: as §1

Compound in test [15]: CC(C)(O)CC(=O)NCCn1ccc2ncnc(Nc3ccc(Oc4cccc(C(F)(F)F)c4)c(Cl)c3)c21
In outline: as §1

UniProt O95716, sequence (O95716 whole entry, looked up): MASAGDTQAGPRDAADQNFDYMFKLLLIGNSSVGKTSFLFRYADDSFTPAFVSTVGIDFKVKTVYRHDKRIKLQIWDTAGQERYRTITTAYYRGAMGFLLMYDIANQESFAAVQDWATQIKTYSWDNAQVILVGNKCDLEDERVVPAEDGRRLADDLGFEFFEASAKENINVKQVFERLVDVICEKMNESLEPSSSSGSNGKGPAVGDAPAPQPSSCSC
UniProt Q04206, sequence (Q04206 whole entry, looked up): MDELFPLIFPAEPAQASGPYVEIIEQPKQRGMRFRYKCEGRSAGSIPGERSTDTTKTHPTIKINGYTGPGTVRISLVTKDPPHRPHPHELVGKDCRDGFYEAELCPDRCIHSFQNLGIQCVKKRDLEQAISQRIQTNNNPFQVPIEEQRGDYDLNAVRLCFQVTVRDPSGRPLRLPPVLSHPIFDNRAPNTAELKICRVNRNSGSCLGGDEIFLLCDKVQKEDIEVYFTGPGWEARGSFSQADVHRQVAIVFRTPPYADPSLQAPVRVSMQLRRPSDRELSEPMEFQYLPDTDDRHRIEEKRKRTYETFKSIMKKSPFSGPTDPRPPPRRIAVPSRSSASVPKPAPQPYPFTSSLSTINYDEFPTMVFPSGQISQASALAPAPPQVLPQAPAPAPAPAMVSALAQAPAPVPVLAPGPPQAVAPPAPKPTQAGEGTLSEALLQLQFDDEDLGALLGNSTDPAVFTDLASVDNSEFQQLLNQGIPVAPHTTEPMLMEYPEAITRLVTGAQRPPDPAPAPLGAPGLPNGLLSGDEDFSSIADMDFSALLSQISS
UniProt A6NEQ0, sequence (A6NEQ0 whole entry, looked up): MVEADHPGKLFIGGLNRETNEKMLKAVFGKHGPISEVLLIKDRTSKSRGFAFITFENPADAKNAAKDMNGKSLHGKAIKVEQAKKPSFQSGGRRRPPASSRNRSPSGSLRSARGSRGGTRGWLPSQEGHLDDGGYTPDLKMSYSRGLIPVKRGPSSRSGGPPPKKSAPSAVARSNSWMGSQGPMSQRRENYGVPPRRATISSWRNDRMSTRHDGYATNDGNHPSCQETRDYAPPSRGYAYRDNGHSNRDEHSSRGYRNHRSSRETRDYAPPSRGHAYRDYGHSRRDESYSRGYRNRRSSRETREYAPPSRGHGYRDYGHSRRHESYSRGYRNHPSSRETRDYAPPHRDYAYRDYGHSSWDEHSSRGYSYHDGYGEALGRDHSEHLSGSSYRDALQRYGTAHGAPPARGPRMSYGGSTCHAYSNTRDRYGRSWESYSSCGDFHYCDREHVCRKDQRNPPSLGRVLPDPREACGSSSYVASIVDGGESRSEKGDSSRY
UniProt Q96LZ7, sequence (Q96LZ7 whole entry, looked up): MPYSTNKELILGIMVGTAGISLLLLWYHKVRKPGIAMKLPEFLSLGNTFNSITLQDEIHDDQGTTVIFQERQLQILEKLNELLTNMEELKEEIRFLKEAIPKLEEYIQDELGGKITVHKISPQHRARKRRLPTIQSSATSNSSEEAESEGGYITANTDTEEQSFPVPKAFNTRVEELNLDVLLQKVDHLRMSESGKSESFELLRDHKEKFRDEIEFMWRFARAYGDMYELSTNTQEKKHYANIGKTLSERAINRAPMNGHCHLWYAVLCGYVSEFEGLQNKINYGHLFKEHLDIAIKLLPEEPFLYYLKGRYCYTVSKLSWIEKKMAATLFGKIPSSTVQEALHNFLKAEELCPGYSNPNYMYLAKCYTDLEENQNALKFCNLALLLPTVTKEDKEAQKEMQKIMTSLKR

As for RBMY1E (UniProt A6NEQ0), the log2 fold change is -0.238 with erlotinib; 0.06 in test [1]; -0.003 in test [2]; -0.044 in test [3]; -0.072 in test [4]; -0.099 in [5]. In addition, the log2 fold change is 0.019 with IRAK-1-4 Inhibitor I; -0.024 with ibrutinib; 0.131 in the test with ralimetinib; 0.134 in [6]; 0.141 in test [7]; -0.032 in the test with pinometostat. The log2 fold change in test [8] is 0.026; in [9], -0.01.

Regarding RMDN2 isoform 2 (UniProt Q96LZ7), the log2 fold change in test [3] was 0.088; with IRAK-1-4 Inhibitor I it was 0.034; with ralimetinib it was 0.095; in [7] it was 0.137; with pinometostat it was 0.025; in test [8], -0.192.

RPS3 (UniProt E9PJN9): the log2 fold change in test [3] is 0.203; in test [4] it was 0.021; in test [5], -0.151; with ralimetinib, 0.228; in test [7], 0.134; in test [9], -0.126.

RAB3D (UniProt O95716): the log2 fold change with erlotinib was -0.094; in [10], 0.036; in [1] it was -0.141; in test [11] it was -0.055; in [2], 0.006; in [3], -0.145. Also, the log2 fold change in test [12] was -0.058; in [4], 0.007; in test [5] it was 0.036; in the test with ibrutinib it was -0.096; in test [13], -0.02; with ralimetinib it was 0.133. The log2 fold change in test [6] is 0.121; in [7], -0.605 (active); in test [8] it was -0.14; in [9] it was -0.104.

Consider RELA (UniProt Q04206), for which the log2 fold change in [10] is 0.034; in [14], 0.003; in test [1] it was -0.011; in [11], -0.007; in [2] it was 0.014; in [3] it was -0.002. Moreover, the log2 fold change is 0.004 in [12]; -0.022 in test [4]; 0.011 in [5]; -0.011 in the test with IRAK-1-4 Inhibitor I; -0.002 in the test with ibrutinib; 0.022 in test [13]. For the same target, the log2 fold change in the test with ralimetinib was 0.025; in test [15], 0; in [6], -0.018; in test [7], 0.031; with pinometostat, 0.003; in [8], -0.022. Besides, in test [9], the log2 fold change is -0.054.
